# Laboratory results from PubChem BioAssay (NCATS).
# Several values for one entry are separate records, joined by “and”; a condition that tells them apart may be missing. Equal entries are not always repeated. Records with an inconclusive call do not appear. Values without a mark were called inactive. Activity calls are given as the source filed them. Calls come from the whole dose curve; as a rule, active = well fitted activation curve with a large enough effect in the signal ratio (not every such curve was filed as active); inconclusive = small, poorly fitted or top-dose-only effect, or a change in a side signal; inactive = flat fitted curve, though single readings scatter; the % refers to the signal ratio.
# Test: qHTS assay for small molecule activators of the p53 signaling pathway (AID 651743); for activation: series mostly up to about 92 µM; % of control where 0% means no effect
# Details: HCT-116 p53RE-bla, beta-lactamase FRET ratio, 16 h; activation: hits give high values
# Description: National Center for Advancing Translational Sciences [NCATS] NIH Chemical Genomics Center [NCGC] U.S. Environmental Protection Agency [EPA] National Institutes of Environmental Health Sciences [NIEHS] National Toxicology Program [NTP] Assay Overview: p53, a tumor suppressor protein, is activated following cellular insult, including DNA damage and other cellular stresses. The activation of p53 regulates cell fate by inducing DNA repair, cell cycle arrest, apoptosis, or cellular senescence. The activation of p53, therefore, is a good indicator of DNA damage and other cellular stresses. The CellSensor p53RE-bla HCT-116 cell line (Invitrogen) contains a stably integrated beta-lactamase reporter gene under control of the p53 response elements. The activation of the report gene under culture conditions can be detected by fluorescence intensity. This cell line can be used to screen chemicals in a 1536-well plate format and to identify agonists that activate p53 signaling pathway.
# Assay Protocol Summary: The p53RE-bla cells were dispensed at 4,000 cells/5 ul/well in 1536-well black wall/clear bottom plates using a Multidrop dispenser. After the assay plates were incubated at a 37 C/5% CO2 incubator for 5 hours, 23 nL of compounds dissolved in DMSO, positive controls or DMSO only was transferred to the assay plate by a pin tool. The plates were incubated at 37 C for 16 hours. After 1 uL of LiveBLAzer B/G FRET substrate was added using a Flying Reagent Dispenser, the plates were incubated at room temperature for 2 hours, and fluorescence intensity was measured by an Envision plate reader.
# Potency is the fitted concentration of half-maximal effect.
Compound,activation,Potency
COc1ccc2c(c1)c(CC(=O)O)c(C)n2C(=O)c1ccc(Cl)cc1,-7.78% and -10.3%,–
NCCS(=O)(=O)O,-1.87%,–
CCC1(c2ccccc2)C(=O)NCNC1=O,-3.22% and -3.23%,–
O=C(CCCN1CCC(O)(c2ccc(Cl)cc2)CC1)c1ccc(F)cc1,0.976%,–
CC(C)(Oc1ccc(C2CC2(Cl)Cl)cc1)C(=O)O (stereo not drawn),-1.02%,–
O=C(Nc1ccc([N+](=O)[O-])cc1Cl)c1cc(Cl)ccc1O,–,891 nM (active)
Cn1c(=O)c2[nH]cnc2n(C)c1=O,0.514%,–
Cc1cn([C@H]2C[C@H](N=[N+]=[N-])[C@@H](CO)O2)c(=O)[nH]c1=O,7.41% and -3.71%,–
C[C@](N)(Cc1ccc(O)c(O)c1)C(=O)O,-5.22%,–
Cn1c(=O)c2c(ncn2C)n(C)c1=O,-3.61% and -3.49%,–
NS(=O)(=O)c1cc2c(cc1Cl)NCNS2(=O)=O,-0.393% and 4.88%,–
COc1ccc2[nH]cc(CCNC(C)=O)c2c1,-4% and -3.68% and -2.3%,–
CCOC(=O)C(C)(C)Oc1ccc(Cl)cc1,3.33%,–
CC(C)Cc1ccc(C(C)C(=O)O)cc1 (stereo not drawn),-2.52%,–
Nc1ccn([C@H]2CC[C@@H](CO)O2)c(=O)n1,-0.413% and 2.91%,–
O=c1c(-c2ccc(O)cc2)coc2cc(O)cc(O)c12,12.7% and 14.1%,–
Nc1c2c(nc3ccccc13)CCCC2,1%,–
COc1ccc(CCN(C)CCCC(C#N)(c2ccc(OC)c(OC)c2)C(C)C)cc1OC (stereo not drawn),-2.6%,–
